Reference: PubChem BioAssay (NCI)
Values joined by “and” are separate entries in the source; they are usually repeats but may differ in a detail not shown here. Equal values may be shown once. The panel holds about 83,000 compounds, 20% with a hit somewhere; the sample as a whole holds those more often.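 96-well plates, one dose, 48 hours. Percent growth reported; active if below 10.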 Active and inactive are the calls of the source.

Each molecule was assayed on MDA-MB-468 breast (assay: NCI-60 one-dose screen, 48 h (100 = growth as untreated, 0 = no growth, -100 = all killed)). Conditions: 10 µM unless noted.

**Q.** With `O=C(/C=C/c1ccco1)c1nc2ccccc2n1Cc1ccc(Br)cc1` as the molecule, how does the growth read?
**A.** -14.5% (active)

**Q.** With `O=C(/C=C/c1ccco1)c1nc2ccccc2n1Cc1ccc(F)cc1` as the molecule, how does the growth read?
**A.** 24% (inactive)

**Q.** With `COc1cc2cc(C(=O)N3C[C@@H](CCl)c4c3cc(OC(=O)N3CCN(C)[C@@H]5CSSC[C@@H]53)c3ccccc43)[nH]c2c(OC)c1OC` as the molecule, how does the growth read?
**A.** -80% (active)

**Q.** With `C#CC[Se]C(=O)c1ccc2n[se]nc2c1` as the molecule, how does the growth read?
**A.** 25.9% (inactive)

**Q.** `O=C(/C=C/c1ccc(Cl)cc1)c1nc2ccccc2n1Cc1ccc(Br)cc1` was tested. Which growth did it give?
**A.** 9.05% (active)

**Q.** For `COc1cc2cc(C(=O)N3C[C@@H](CCl)c4c3cc(OC(=O)N3CCN(C)[C@@H]5CSSC[C@H]53)c3ccccc43)[nH]c2c(OC)c1OC`, which growth is on record?
**A.** -86.3% (active)

**Q.** For `CC12OOC(C)(OO1)C2CCC(=O)OCCNc1ccnc2cc(Cl)ccc12` (stereo not given), which growth is on record?
**A.** -51.6% (active)

**Q.** `CC(C)N=C([Se])NC(=O)c1cccs1` was tested. Which growth did it give?
**A.** 64.4% (inactive)

**Q.** With `Cc1ccc2[nH]c(=S)n(-c3ccc(F)cc3)c(=O)c2c1` as the molecule, how does the growth read?
**A.** 92.1% (inactive)

**Q.** Which growth does the source give for `CCOC(=O)C1=C(Nc2ccccc2)C(=O)OC12C(=O)Nc1ccccc12` (stereo not given) here?
**A.** 129% (inactive)

**Q.** Which growth does the source give for `CC12CCC3(CCC(=O)NCCCNc4ccnc5cc(Cl)ccc45)[C@@](C)(OO[C@]3(C)O1)O2` here?
**A.** -38.3% (active)

**Q.** `CC[C@]12C=CCN3CC[C@@]4(c5ccc(OC)cc5N(C)[C@H]4[C@@](O)(C(=O)OC)[C@@H]1OC(=O)CCCC[P+](C1CCCCC1)(C1CCCCC1)C1CCCCC1)[C@@H]32` was tested. Which growth did it give?
**A.** -79% (active)

**Q.** With `CC(=O)Oc1ccccc1C(=O)[Se]C(=NC(C)C)NC(C)C` as the molecule, how does the growth read?
**A.** -64.4% (active)

**Q.** With `COCCOCCOCCOc1ccc(-n2cc(CCCN(CCNc3ccnc4cc(Cl)ccc34)C(=O)CCC(=O)O[C@@H]3O[C@@H]4OC5(C)CC[C@H]6[C@H](C)CC[C@@H]([C@H]3C)[C@@]46OO5)nn2)cc1` as the molecule, how does the growth read?
**A.** 44.9% (inactive)

**Q.** For `C[C@H]1[C@@H](CC(=O)N[C@@H](Cc2coc3ccccc23)B(O)O)O[C@@H]2OC3(C)CC[C@H]4[C@H](C)CC[C@@H]1[C@@]24OO3`, which growth is on record?
**A.** -60.6% (active)

**Q.** For `CC12OOC(C)(OO1)C2CCC(=O)NCCNc1ccnc2cc(Cl)ccc12` (stereo not given), which growth is on record?
**A.** 82.7% (inactive)

**Q.** With `CC[C@]12C=CCN3CC[C@@]4(c5ccc(OC)cc5N(C)[C@H]4[C@@](O)(C(=O)OC)[C@@H]1OC(=O)CCC[P+](c1ccc(C)cc1)(c1ccc(C)cc1)c1ccc(C)cc1)[C@@H]32` as the molecule, how does the growth read?
**A.** -92.1% (active)

**Q.** How did the growth turn out when `CC(C)N=C([Se])NC(=O)c1ccccc1` was run?
**A.** -46% (active)

**Q.** Which growth does the source give for `CC[C@]12C=CCN3CC[C@@]4(c5ccc(OC)cc5N(C)[C@H]4[C@@](O)(C(=O)OC)[C@@H]1OC(=O)CCC[P+](C1CCCCC1)(C1CCCCC1)C1CCCCC1)[C@@H]32` here?
**A.** -79.6% (active)

**Q.** How did the growth turn out when `CC1=C(COCCOC(=O)c2ccc(S(=O)(=O)F)cc2)C2=C(C)C3(CC3)[C@@](C)(O)C(=O)C2=C1` was run?
**A.** -87.5% (active)

**Q.** `CC[C@]12C=CCN3CC[C@@]4(c5ccc(OC)cc5N(C)[C@H]4[C@@](O)(C(=O)OC)[C@@H]1OC(=O)CCCC[P+](c1ccc(OC)cc1)(c1ccc(OC)cc1)c1ccc(OC)cc1)[C@@H]32` was tested. Which growth did it give?
**A.** -92.7% (active)

**Q.** For `CC1=C(CCC=NNC(N)=O)C2=C(C)C3(CC3)[C@@](C)(O)C(=O)C2=C1`, which growth is on record?
**A.** -81.5% (active) and -65.8% (active)

**Q.** With `CC[C@@]12CC(C(=O)OC)=C3Nc4cc5c(cc4[C@@]34CCN(C[C@H]3O[C@H]31)[C@@H]24)[C@@H]1[C@H](O5)[C@@H](O)[C@@]2(CC)CC(C(=O)OC)=C3Nc4cc(OC)ccc4[C@@]34CCN1[C@@H]24` as the molecule, how does the growth read?
**A.** -56.3% (active)

**Q.** How did the growth turn out when `CCOP(=O)(CC(F)(F)C(F)(F)F)OCC` was run?
**A.** -59.3% (active)

**Q.** Which growth does the source give for `CC1=C2C(=C[C@@](C)(COP(=O)(Oc3ccccc3)Oc3ccccc3)[C@@H]2O)C(=O)[C@@](C)(O)C12CC2` here?
**A.** -89.8% (active)

**Q.** For `CC(=O)Oc1ccccc1C(=O)NC([Se])=NC1CCCCC1`, which growth is on record?
**A.** -4.29% (active)

**Q.** `C[C@H]1[C@H](OC(=O)CCC(=O)N(CCCc2cn(-c3ccc(CN4CCOCC4)cc3)nn2)CCNc2ccnc3cc(Cl)ccc23)O[C@@H]2OC3(C)CC[C@H]4[C@H](C)CC[C@@H]1[C@@]24OO3` was tested. Which growth did it give?
**A.** 29% (inactive)

**Q.** Which growth does the source give for `O=C(/C=C/c1ccc(Cl)cc1)c1nc2ccccc2n1Cc1ccc(F)cc1` here?
**A.** -5.26% (active)

**Q.** Which growth does the source give for `CC1=C(CCC=O)C2=C(C)C3(CC3)[C@@](C)(O)C(=O)C2=C1` here?
**A.** -86.5% (active)

**Q.** With `O=C(NC([Se])=NC1CCCCC1)c1ccc2c(c1)OCO2` as the molecule, how does the growth read?
**A.** 77.1% (inactive)

**Q.** For `C[C@H]1[C@H](OC(=O)CCC(=O)N(CCCc2cn(-c3ccc(C#N)cc3)nn2)CCNc2ccnc3cc(Cl)ccc23)O[C@@H]2OC3(C)CC[C@H]4[C@H](C)CC[C@@H]1[C@@]24OO3`, which growth is on record?
**A.** 46% (inactive)

**Q.** `C[C@H]1[C@@H](Oc2ccc(-c3cn(-c4ccnc5cc(Cl)ccc45)nn3)cc2)O[C@@H]2OC3(C)CC[C@H]4[C@H](C)CC[C@@H]1[C@@]24OO3` was tested. Which growth did it give?
**A.** 36.9% (inactive)

**Q.** For `COc1ccc(/C=C/C(=O)c2nc3ccccc3n2Cc2ccc(Br)cc2)cc1`, which growth is on record?
**A.** 16.9% (inactive)

**Q.** `COC(=O)CCn1c(-c2ccc(-n3cc(-c4ccc(O[C@H]5O[C@@H]6OC7(C)CC[C@H]8[C@H](C)CC[C@@H]([C@H]5C)[C@@]68OO7)cc4)nn3)cc2)nc2ccccc21` was tested. Which growth did it give?
**A.** 11.1% (inactive)

**Q.** How did the growth turn out when `C[C@H]1[C@H](OC(=O)CCC(=O)N(CCCc2cn(-c3ccc([N+](=O)[O-])cc3)nn2)CCNc2ccnc3cc(Cl)ccc23)O[C@@H]2OC3(C)CC[C@H]4[C@H](C)CC[C@@H]1[C@@]24OO3` was run?
**A.** 31.2% (inactive)
